Consider 13 molecules from article PMC12136788.

Whole data set: some 24,000 sequences, median “enrichment r” near 0.99, cut for the highest 2% near 3.7. These entries were drawn from the full list.

T1: UNK ZnF1-3 (human, UniProt Q9C0B0 31-174)
T1 sequence: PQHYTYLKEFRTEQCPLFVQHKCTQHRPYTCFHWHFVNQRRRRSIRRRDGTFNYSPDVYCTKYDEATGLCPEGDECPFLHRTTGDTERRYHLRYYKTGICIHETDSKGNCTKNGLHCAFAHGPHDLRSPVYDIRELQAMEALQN

B1: chr13:108516651:108516652:-_ENSMUSG00000032846_ENSMUST00000105097|mus_hu|motif|central (ssRNA)
RNA: GGGAGUUCUACAGUCCGACGAUCAUCAUGCGCCAUUAAGAAGGUCUCUCGGGCUUUGCUGAGGAACUCUAUAAACUCACGGUAGUGCCGAGGACUGAUGUGUGUGAGCCGUGAGUGCGUUGUGUUGAUGUAGGCCCCGAUCGUCAACAGAGGAUUGAGCAUCA
B2: 138058577_138059462_3783_3pUTR_ENSMUSG00000041642_ENSMUST00000075164|mouse|control|control (ssRNA)
RNA: GGGAGUUCUACAGUCCGACGAUCGGCCAGGGACUUGGUGAUGUUCUUGGUAGAGCUGUCCAAUGGGGGUCCUAGGCACUCCGCAGACACGGCCUUCAUCUGUGCGGAUAGCUUGGGCUCACCCUUGAACUUGAAGUCAUCGUGCAACAGAGGAUUGAGCAUCA
B3: chr12:39756943:39756944:-_ENSG00000139116_ENST00000544797|hu_mus|hu_hu_hu_mus_False|28_38 (ssRNA)
RNA: GGGAGUUCUACAGUCCGACGAUCGGUUUGGCUGUUACCCCCAAGGGAAUCCUGCAAGAGUCUUGUCAGCUUAGAGUCUCUGUAAGGGACAUGGGUGGCCCUCUUGCUCUUGUCUCCCAAGGCGCUGAUUACAUUCCCAAGAGCCAACAGAGGAUUGAGCAUCA
B4: chr2:73467608:73467609:+_ENSG00000135624_ENST00000258091|hu_mus|FALSE|FALSE (ssRNA)
RNA: GGGAGUUCUACAGUCCGACGAUCAUCCUGGGACUUGGCUAUGUCCACUAAAGUCUUUGCUGCAGGAUGGACAACAUCGAGGAGUUUCAGAAUUGUGGCCCCAUCAUUAGAUAUUGUUGCUUUGCCUCGGCCAUCCACAAUAAGCAACAGAGGAUUGAGCAUCA
B5: chr2:160604994:160604995:+_ENSG00000136536_ENST00000409591|hu_mus|motif|central (ssRNA)
RNA: GGGAGUUCUACAGUCCGACGAUCUCUUGAAGACUCAUCCCUUCCCUCUCGCCUCCUUCUCGAGAACAAAGGUGUGCAUCGGUUUCGGAGUGAAGAAGACAACCAUGGUCCUGAAUUUCUACCUUCUGAUUCUUGGUUAAAAUUCAACAGAGGAUUGAGCAUCA
B6: chr11:64571133:64571134:-_ENSG00000133895_ENST00000312049|hu_hu|motif|central (ssRNA)
RNA: GGGAGUUCUACAGUCCGACGAUCCUGAAAAAUAAAUCUAUGUACAAAACAGGAAGAGAUCAGGCUCUUGUCACCCACUCCGGACCCUCUGCAGAUUUCCUCCGGGAUGCUCCGAGAUGGGCUGGACCUCUGGGAGGUUCCCAGCAACAGAGGAUUGAGCAUCA
B7: chr10:93459826:93459827:-_ENSMUSG00000036099_ENSMUST00000119818|mus_mus|motif|central (ssRNA)
RNA: GGGAGUUCUACAGUCCGACGAUCUCCCCACACCAGCCAGGAGGACACAAUCCAGCACGUGGGAAACAUGAUGAGCAAACGGAUGAAGGCAAACAGCAGCGAGACAUCCCAAGUGUUCGGGGUUGCCAGGGAGCAGAGCGUUGGCAACAGAGGAUUGAGCAUCA
B8: chr9:95013113:95013114:-_ENSG00000196305_ENST00000443024|hu_hu|hu_hu_hu_mus_False|1_48 (ssRNA)
RNA: GGGAGUUCUACAGUCCGACGAUCCUCAGUCAGAAAGGGCGUGUAAGGGGCCAUCAGUCUGCACAGAGAAAGCAGGACACUGAACAGGGUUUCUAGGGCCAUGACACAGUCUUCCACCCCACUCUCACCCUUUAACCUUCUGCGCAACAGAGGAUUGAGCAUCA
B9: chr16:75661828:75661829:-_ENSG00000065427_ENST00000302445|hu_hu|FALSE|FALSE (ssRNA)
RNA: GGGAGUUCUACAGUCCGACGAUCUAUUAUUUUCUAGACAGAAGUGCCAACUGUUGUGCUUUCCAGUGUAUCAGUGGUUGCUACAUUCUCCUUCUUGUCUUCGGGUUUCAUGGCAGGAAACAGAAGUACUUCCUUGAUGUUGUUCAACAGAGGAUUGAGCAUCA
B10: chr11:29608675:29608676:+_ENSMUSG00000020458_ENSMUST00000102843|mus_mus|motif|central (ssRNA)
RNA: GGGAGUUCUACAGUCCGACGAUCCUCUGUAUCAGAAGGAAGUUUUUCCUCUGCUUCUUUCGUAAGUACUUUGGGUUUAACGGUGUUGCCCAUUUCUAUUUGAGAUUCCAAAGCAGAAACAUUUGGAAGCAAUAAGGGCACCUUCAACAGAGGAUUGAGCAUCA
B11: 136535675_136535795_2550_CDS_ENSMUSG00000030213_ENSMUST00000032335|mouse|control|control (ssRNA)
RNA: GGGAGUUCUACAGUCCGACGAUCCUGAGGCUGAGAGGUCACGGCAACGGGCACAUGCAGGAUCACUGGCAAGGGCUGCAGAGAGAUUGUAGGCUGAGGGGUCCCACUAGGCACCUGAGUAGUGGCAACUACGGUGGCUGUGCUCAACAGAGGAUUGAGCAUCA
B12: chr7:102952668:102952669:+_ENSG00000105819_ENST00000453466|hu_hu|motif|central (ssRNA)
RNA: GGGAGUUCUACAGUCCGACGAUCCUGUUUAAAAUCUGGUAGUUGCUUAAUGGGACCAACAGCAGCAAUAGCUGGACUCCGGUUAUAAAUGUAUUUGGUACAUACUUCUCGAAUUGUCUCAGCAUUCACAGCAUCAAUUCUUGCCAACAGAGGAUUGAGCAUCA
B13: chr2:120799606:120799607:+_ENSG00000115109_ENST00000263713|hu_hu|motif|central (ssRNA)
RNA: GGGAGUUCUACAGUCCGACGAUCGUACAUAAUCUGAUCAAACAACUCUUGUCCUUUGGCUUUUUUUGGCAAGUCCACACGGACAUCAGUACCAUCCAGAAGGGACACCCGACACGUGAUGAUGGACUUAGAAUCUCCAGCUGCCAACAGAGGAUUGAGCAUCA

In the assay the target is T1, UNK ZnF1-3. Nature of the assay: nsRBNS (natural sequence RNA bind-n-seq); RBNS binding buffer (assumed for nsRBNS): 25 mM Tris pH 7.5, 150 mM KCl, 3 mM MgCl2, 0.01% Triton X-100, 500 ug/ml BSA, 20 U/ml SUPERase-In, 4 C; UNK is unkempt and MSI1 is Musashi-1; names of the RNAs are library labels; protein concentration not given here; high values mean tight binding.
B1 showed a binding signal of 0.756 enrichment R.
In turn, B2 returned a binding signal of 0.657 enrichment R.
For the molecule B3, the binding signal was found to be 0.802 enrichment R.
B4 yielded a binding signal of 0.992 enrichment R.
For B5 the value was 0.976 enrichment R.
Then B6, with 0.877 enrichment R; and B7, with 2.05 enrichment R.
B8: the binding signal was determined as 0.937 enrichment R.
The molecule B9 had a binding signal of 0.567 enrichment R.
For B10 the value was 0.539 enrichment R; for B11, 1.73 enrichment R; for B12, 1.15 enrichment R.
For B13 the value was 0.976 enrichment R.
